Source: PubChem
TDP1 cell CPT: qHTS for Inhibitors of human tyrosyl-DNA phosphodiesterase 1 (TDP1): qHTS in cells in presence of CPT. chicken DT40 Tdp1-/-;hTDP1 cells + 20 nM CPT, ATP luminescence, 48 h. Potency, µM (top dose mostly 46.2 µM), most hits filed as inhibitors. hit rate 12% among 420,000. AID 686979, 2013; note: nearly all actives have a fitted effect of over 55% in size
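Cell growth measured by CellTiter-Glo luminescence after a minimum 48 h, 37 C compound exposure with 20 nM CPT in Tdp1-knockout DT40 cells stably expressing hTDP1, seeded 400/well; qHTS titration format.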
HT1080 IDH1KD tx: qHTS for induction of synthetic lethality in tumor cells producing 2HG: qHTS for the HT-1080-IDH1KD cell line. AID 686971, 2013. Potency, µM (series often up to 46.1 µM), usual class: cytotoxic. hit rate 2% among 360,000. HT-1080 IDH1 knockdown viability, ATP luminescence, 48 h
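IDH1KD HT-1080 cells, 750/well, RPMI + 5% FBS; compound pinned after 2 h settling; 48 h, 37 °C; CellTiter-Glo luminescence; % activity normalised to DMSO and no-cell wells; curves fitted, classed by r2 and efficacy.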
IL-1B inflam inh: qHTS for Inhibitors of Inflammasome Signaling: IL-1-beta AlphaLISA Primary Screen | THP-1 LPS/ATP IL-1B secretion, AlphaLISA, 16 h; active compounds read low | activity change, % at 57.5 µM | hit rate 4.7% among 360,000 | AID 743279, 2014; in the data active = activity change below about -50%; inconclusive = mostly about -30% to -49%
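THP-1 cells pretreated 1 hr with compounds (up to 57.5 uM final), then stimulated with LPS (250 ng/mL final) plus ATP (1.25 mM final); secreted IL-1B measured by AlphaLISA after 16 hr, decreased signal indicating inhibition.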
DT40 TDP1 no CPT: qHTS for Inhibitors of human tyrosyl-DNA phosphodiesterase 1 (TDP1): qHTS in cells in absence of CPT | hit rate 15% among 420,000 | AID 686978, 2013 | DT40 Tdp1-/- hTDP1 cells, no CPT, ATP luminescence, 48 h | Potency, µM (doses to about 46.2 µM), usual class: inhibitors; note: nearly all actives have a fitted effect of over 55% in size
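Seeded 400 DT40-hTDP1 cells/well (vehicle DMSO, no 20 nM CPT); pinned compounds; ≥48 hr at 37 °C; CellTiter-Glo luminescence as viability measure.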
HT1080-NT tox: qHTS for induction of synthetic lethality in tumor cells producing 2HG: qHTS for the HT-1080-NT fibrosarcoma cell line. HT-1080-NT fibrosarcoma viability, CellTiter-Glo ATP luminescence, 48 h. Potency, µM (series often up to 46.1 µM), actives largely listed as cytotoxic. hit rate 1.6% among 360,000. AID 686970, 2013;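 note: NT is the 2HG producing partner of a matched IDH1 knockdown line; nearly all actives have a fitted effect of over 55% in size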
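750 cells/well, RPMI + 5% FBS; 2 h settle, compound pin-transfer, 48 h at 37 degrees C. CellTiter-Glo 10 min RT, luminescence. Normalized to DMSO and media-only wells.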
Numbers stand for hits. Most compounds without a hit are left out; they make up all but 19% or so of the library. Unless noted, calls come from the whole dose curve; as a rule, active = well fitted curve in the direction sought with a large enough effect; inconclusive = small, poorly fitted or top-dose-only effect, or another doubt; inactive = no such curve, though single readings can be large; an effect the other way counts as inactive or inconclusive.

What do the screens show for `CCn1c(=O)cc(OCC(=O)Nc2ccccc2C#N)c2ccccc21`?
TDP1 cell CPT: inactive; HT1080 IDH1KD tx: inactive; IL-1B inflam inh: inactive; DT40 TDP1 no CPT: inactive; HT1080-NT tox: inactive

Results for O=C(OCC(=O)N1CCNC1=O)c1ccccc1Cl ?
TDP1 cell CPT: inactive; HT1080 IDH1KD tx: inactive; IL-1B inflam inh: inactive; DT40 TDP1 no CPT: inactive; HT1080-NT tox: inactive

How did CN1CCN(c2ncc3nc(-c4ccc(Cl)cc4)c(=O)n(C)c3n2)CC1 do in these assays?
TDP1 cell CPT: 21µM; DT40 TDP1 no CPT: inconclusive

How did Cc1ccc(-n2nc(C)c3c(C(=O)NCc4ccc(F)cc4)cc(C)nc32)cc1 do in these assays?
TDP1 cell CPT: inactive; DT40 TDP1 no CPT: inconclusive

How did COc1ccccc1OCc1nc2ccccc2n1Cc1ccccc1 do in these assays?
TDP1 cell CPT: inconclusive; DT40 TDP1 no CPT: 16µM

Results for COc1ccccc1CN(C)C[C@H]1OCc2cnnn2CCCC(=O)N([C@@H](C)CO)C[C@@H]1C ?
TDP1 cell CPT: inactive; HT1080 IDH1KD tx: inactive; IL-1B inflam inh: inactive; DT40 TDP1 no CPT: inactive; HT1080-NT tox: inactive

What do the screens show for `CCN1CCCC1CNC(=O)c1cc2c(C)nc3ccccc3c2o1` (stereo unspecified)?
TDP1 cell CPT: inactive; HT1080 IDH1KD tx: inactive; DT40 TDP1 no CPT: inactive; HT1080-NT tox: inactive

Results for COc1ccccc1CNC(=O)CSc1nc2nc(C)c(Cc3ccccc3C)c(C)n2n1 ?
TDP1 cell CPT: 15µM; DT40 TDP1 no CPT: 5.2µM

What do the screens show for `Cc1ccc(NC(=O)CN(C)C(=O)C(C)OC(=O)c2ccccc2NCCO)cc1` (stereo unspecified)?
TDP1 cell CPT: inactive; HT1080 IDH1KD tx: inactive; IL-1B inflam inh: inactive; DT40 TDP1 no CPT: inactive; HT1080-NT tox: inactive

What do the screens show for `Cc1cccc2c1N(CCOc1ccc(C(C)(C)C)cc1)C(=O)C2=O`?
TDP1 cell CPT: 2.9µM; HT1080 IDH1KD tx: inconclusive; IL-1B inflam inh: inactive; DT40 TDP1 no CPT: 4.1µM; HT1080-NT tox: inconclusive

How did Cc1ccccc1-c1noc(CSc2nnc(-c3ccncc3)n2-c2ccc(F)cc2)n1 do in these assays?
TDP1 cell CPT: inconclusive; DT40 TDP1 no CPT: 15µM

How did O=C(c1cccs1)N1CCN(S(=O)(=O)c2ccc(F)cc2)CC1 do in these assays?
TDP1 cell CPT: inactive; HT1080 IDH1KD tx: inactive; IL-1B inflam inh: inactive; DT40 TDP1 no CPT: inactive; HT1080-NT tox: inactive

What do the screens show for `CSc1ccccc1OCc1cc(C(=O)NCCc2nc(C)cc(C)n2)no1`?
TDP1 cell CPT: inconclusive; HT1080 IDH1KD tx: inactive; IL-1B inflam inh: inactive; DT40 TDP1 no CPT: inconclusive; HT1080-NT tox: inactive

How did C=CCOc1c(Br)cc(CNc2ccc(NC(=O)C(C)C)c(OC)c2)cc1OCC do in these assays?
TDP1 cell CPT: 21µM; HT1080 IDH1KD tx: inactive; IL-1B inflam inh: inactive; DT40 TDP1 no CPT: 16µM; HT1080-NT tox: inactive

How did CCOC(=O)C(=Cc1ccc(Br)cc1)C(=O)OCC do in these assays?
TDP1 cell CPT: 11.6µM; HT1080 IDH1KD tx: 6.51µM; IL-1B inflam inh: -96.9; DT40 TDP1 no CPT: 2.91µM; HT1080-NT tox: 20.6µM

What do the screens show for `O=C(Nc1nc(-c2ccccn2)cs1)c1ccc([N+](=O)[O-])o1`?
TDP1 cell CPT: 4.1µM; HT1080 IDH1KD tx: inconclusive; IL-1B inflam inh: inactive; DT40 TDP1 no CPT: 2.6µM; HT1080-NT tox: inactive
